The full list was thinned out, with hits kept by preference.
ALOX12 inhib = 12-hLO (ALOX12) enzyme inhibition; actives 0.12% (n = 150,000); Potency, µM (series often up to 57.1 µM), for the others: at the highest dose activity change, negative = inhibition, usual class: inhibitors; P18054; purified 12-hLO, xylenol orange hydroperoxide absorbance; also: potency is read from the fitted curve at half-maximal effect; nearly all actives have a fitted effect of over 55% in size
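Hydroperoxide output read as Fe(III)-xylenol orange absorbance, 573-to-405 nm ratio, after 30 min reaction with 40 uM arachidonic acid. Enzyme: 150 nM purified human 12hLO, 15 min compound preincubation; 25 mM Hepes pH 7.0, room temperature.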
IMPase Li inh = membrane-permeable IMPase blocker, potentiated with lithium | CHO-M1 cells, IP1 TR-FRET (IP-One), carbachol + lithium | Potency, µM (series often up to 59.4 µM), for the others: at the highest dose activity, negative = IMPase inhibition, usual class: inhibitors | actives 0.35% (n = 210,000);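 also: IP1 builds up when IMPase is blocked and the TR-FRET signal falls; potency is read from the fitted curve at half-maximal effect; plate controls were basal vehicle for no effect and high inhibitor control for full effect; nearly all actives have a fitted effect of over 50% in size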
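Test compounds were applied to CHO-M1 cells previously cultured for 16–30 h at 2000 per well. A small lithium amount accompanied them; after 30 min at 37C, IP1 was quantified by TR-FRET.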
IMPase inh = IMPase inhibition in cells. P97697. CHO-M1 cells, IP1 accumulation, HTRF TR-FRET ratio. inhibition (IP1 accumulation), % at 46.1 µM. 120,000 tested, under 10 active. AID 901; active = well fitted curve in the direction sought with a large enough effect in the signal ratio, not every such curve was filed as active; inconclusive = small, poorly fitted or top-dose-only effect, or a change in a side signal; inactive = no such curve, though single readings can be large or run the other way; the % refers to the signal ratio;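 also: cells stimulated with carbachol in lithium chloride buffer; plate controls were DMSO basal wells for no effect and reference inhibitor wells for full effect; higher means more IMPase inhibition seen as more IP1 and lower FRET ratio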
Target sequence (P97697 whole entry, looked up): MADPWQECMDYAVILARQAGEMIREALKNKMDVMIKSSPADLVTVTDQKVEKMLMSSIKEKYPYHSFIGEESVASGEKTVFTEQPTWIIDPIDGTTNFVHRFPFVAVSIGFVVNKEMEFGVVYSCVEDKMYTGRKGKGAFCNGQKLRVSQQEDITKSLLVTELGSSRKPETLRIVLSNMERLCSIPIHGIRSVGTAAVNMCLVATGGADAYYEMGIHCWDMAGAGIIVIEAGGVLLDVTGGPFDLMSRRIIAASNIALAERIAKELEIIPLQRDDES
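CHO-M1 cells (CHO stably expressing M1 receptor), compound up to 46 uM final, stimulated with carbachol (50 uM as added) in buffer with 50mM LiCl, pH 7.4, 30 min at 37C. Cytosolic IP1 read by TR-FRET; AC50 from Hill fits.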
PNC assembly inh = perinucleolar compartment assembly inhibition | PC3M PTB-GFP, PNC prevalence imaging, 16 h; hits give low values | activity change (PNC), negative = inhibition, % at 10 µM | actives 3.1% (n = 140,000) | AID 2417;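 active = readout at or below -70, meaning at least 70% loss of cells showing the perinucleolar compartment, a nuclear body marking cancer cells; inconclusive = readout between -30 and a set limit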;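 also: plate controls were DMSO wells for no effect and camptothecin positive control wells for full effect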
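PC3M cells stably expressing PTB-GFP, 750–1000 cells/well, treated 16 h at 37 °C with compound (23 nl of library stock), in duplicate. After paraformaldehyde fixation and Hoechst stain, imaged at 20x; PNC prevalence scored by image analysis.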
* hit, by the source's call; u = inconclusive; x = no result shown; [ ] = dose if it differs, or a comment. Unless noted, calls follow the shape of the dose curve; as a rule, active = well fitted curve in the direction sought with a large enough effect; inconclusive = small, poorly fitted or top-dose-only effect, or another doubt; inactive = no such curve, though single readings can be large; an effect the other way counts as inactive or inconclusive. Unless noted, % is scaled to controls: 0 for no effect and ±100 for the full control effect.

SMILES	ALOX12 inhib	IMPase Li inh	IMPase inh	PNC assembly inh
COC(=O)c1ccc(CSc2nnc(NC(C)C)s2)o1	x	-2%	x	x
COc1ccc(-c2noc(CCC(=O)Nc3cccnc3)n2)cc1OC	-3%	0%[38.3 µM]	-1	-100*
COC(=O)c1ccc(N2C(=O)CC(N(C)CCc3ccc(OC)c(OC)c3)C2=O)cc1 (stereo unspecified)	0%	-3%[38.3 µM]	-5	-119*
CCC1CCCCN1S(=O)(=O)c1ccc(NC(=O)CSc2ncccc2C(=O)O)cc1 (stereo unspecified)	-3%	-8%[38.3 µM]	-2	-2
Nc1nc(C(=O)O)c(N=Nc2ccccc2)c(=O)[nH]1	0%[11.4 µM]	-5%	x	x
Cc1ccc(OCC(=O)N2CC3(C)CC2CC(C)(C)C3)cc1 (stereo unspecified)	6%	0%	-4	-100*
COc1ccc(C(=O)On2c(-c3ccc(Br)cc3)nc3ccccc3c2=O)cc1	-6%	13%	x	-6
CCC(C)NC(=O)C1CCN(c2nc(C)cc(C)n2)CC1 (stereo unspecified)	-2%	-7%[38.3 µM]	-9	15
Cc1cc(C)n(-c2nc(C)nc3c2cnn3-c2ccccc2)n1	3%	u	0	-96*
Cc1[nH]n(-c2ccccc2)c(=S)c1C=Nc1cccc([N+](=O)[O-])c1	32µM*	3%[38.3 µM]	1	-22
COC(=O)COc1ccc2oc(-c3ccc(OC)cc3)cc(=O)c2c1	x	x	-5	x
COc1ccc2c(c1)Cc1sc(NC(=O)c3ccc(Cl)cc3)nc1-2	x	x	-2	x
N/C(=N\OC(=O)Oc1ccccc1)c1ccc([N+](=O)[O-])cc1	-4%	-2%	x	-121*
COc1ccc(-c2nc3ccccc3c(=O)n2CCOc2ccc(C)cc2C)cc1	-3%	6%	-6	-12
O=c1c2ccccc2sn1-c1cc(S(=O)(=O)N2CCOCC2)ccc1N1CCOCC1	2.2µM*	25%[38.3 µM]	12	u
Cc1cccc(-n2ncc3c(NCCN4CCOCC4)ncnc32)c1	2%	10µM*	u	-21
C/C(=N\[N+](C)(C)C)c1ccc(C)c(C)c1	2%[11.4 µM]	16%	x	x
Cc1c(C(=O)OC2CCCCC2)[nH]c2c1C(=O)CC(c1ccccc1Cl)C2 (stereo unspecified)	x	x	-9	x
CC(C)(C)NC(=O)c1ccc2nsnc2c1	-2%	-3%	x	-110*
O=C1CCCc2nc(N3CCN(c4ccccc4)CC3)ncc21	-3%	11µM*	-8	7
Cc1ccc(NC(=O)CN(C)C(=O)Cn2cc(C(F)(F)F)ccc2=O)cc1	-3%	x	-3	-80*
CN(C)CCCNC(=O)c1ccc(Cl)c(S(=O)(=O)N(C)c2ccccc2)c1	10%	-3%[38.3 µM]	1	-108*
CS(=O)(=O)Nc1nnc(Cc2ccccc2)s1	2%	-1%	u	-100*
O=C(Nc1ccccc1-c1ccccc1)c1cc(C(F)(F)F)cc(C(F)(F)F)c1	1%	6%	1	u
CCCCC(=O)Oc1ccc2oc(-c3ccc(OC)cc3)cc(=O)c2c1	x	x	-4	x
SMILES	ALOX12 inhib	IMPase Li inh	IMPase inh	PNC assembly inh
Cc1c(C(=O)OC2CCCCC2)[nH]c2c1C(=O)CC(c1ccccc1)C2 (stereo unspecified)	x	x	-1	x
Cc1ccc(C(=O)Oc2ccccc2N2C(=O)C3C4CCC(C4)C3C2=O)cc1 (stereo unspecified)	0%	-2%	x	u
CC(CN(C)Cc1ccccc1)OC(=O)c1ccccc1F (stereo unspecified)	-1%	6%	-7	-1
Cc1ccc(NC(=S)NCCc2ccc(S(N)(=O)=O)cc2)cc1C	-5%	x	4	-109*
Cc1ccc(S(=O)(=O)N2CCCC(C(=O)NCc3ccccn3)C2)cc1 (stereo unspecified)	0%	20%	-3	u
CCN(CC)CCCNC(=O)CN1C(=O)CSc2ccc(S(=O)(=O)N3CCOCC3)cc21	1%	-1%	x	-113*
CCCCN(C)C(=O)C1CCN(Cc2ccc(OCc3ccccc3)cc2)CC1	-22%	12%	-4	18
O=C(c1cnc2n(c1=O)CCS2)N(c1ccccc1)C1CCCCC1	-4%	3%[38.3 µM]	-6	-106*
Cc1cc(C)cc([N+](=O)[O-])c1	1%	3%	x	x
CN(C(=O)CCc1nc(-c2ccccc2F)no1)c1ccc(Cl)cc1	x	x	-5	x
COc1ccccc1NC(=O)CSC(N)=O	-4%	-8%[38.3 µM]	1	21
O=C(c1ccco1)N1CCC2(CCN(Cc3nccs3)CC2)CC1	3%	21%	x	x
CCOc1cc(/C=N/NC(=O)c2cccnc2)ccc1OCc1ccc(C(=O)OC)o1	x	1%	x	x
Cn1cnnc1SCCC(=O)Nc1ccc(Cl)cc1	2%	2%	0	-113*
CCOC(=O)C1CCN(C(=O)COc2ccc(Cl)cc2C)CC1	-11%	41%[38.3 µM]	7	-87*

From PubChem BioAssay
